Screens from PubChem.
Epigenetic derep – regulators of epigenetic silencing causing reporter derepression in mouse cells; murine LDR cells, GFP reporter derepression, 30 h; Potency, µM (highest dose often 53.9 µM), for the others: at the top dose GFP activation, most hits filed as activators; hit rate 0.2% among 280,000; AID 1865; note: % of control where 0% means no effect; nearly all actives have a fitted effect of over 60% in size
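Reporter derepression read as number of fluorescent GFP-positive objects, 20-120 um in size, counted by laser-scanning cytometer. Mouse LDR line with an epigenetically silenced CMV-GFP locus; compound incubation 30 h, 37 C.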
Gal4-VP16 FLuc – inhibits Gal4-VP16 luciferase reporter, ROR gamma counter-screen | Drosophila S2 Gal4-VP16 UAS-luciferase, luminescence, 20 h | Potency, µM (highest dose often 53.6 µM), for the others: at the highest dose activity, negative = inhibition, actives largely listed as inhibitors | hit rate 3.5% among 310,000 | AID 2546;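 note: Gal4-VP16 expression switched on by copper sulfate through the metallothionein promoter; % is set by controls: 0 for no effect and ±100 for the full control effect; nearly all actives have a fitted effect of over 50% in size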
RORg inh – inhibitors of mouse ROR gamma transcriptional activity | AID 2551 | Drosophila S2 Gal4-RORgamma UAS-luciferase reporter, 20 h | Potency, µM (top dose mostly 53.6 µM), for inactives: at the top dose activity change, negative = inhibition, usual class: inhibitors | hit rate 5.4% among 310,000 | P51450; note: % is set by controls: 0 for no effect and ±100 for the full control effect; nearly all actives have a fitted effect of over 60% in size
Target sequence (P51450 whole entry, looked up, the tested form may be a part): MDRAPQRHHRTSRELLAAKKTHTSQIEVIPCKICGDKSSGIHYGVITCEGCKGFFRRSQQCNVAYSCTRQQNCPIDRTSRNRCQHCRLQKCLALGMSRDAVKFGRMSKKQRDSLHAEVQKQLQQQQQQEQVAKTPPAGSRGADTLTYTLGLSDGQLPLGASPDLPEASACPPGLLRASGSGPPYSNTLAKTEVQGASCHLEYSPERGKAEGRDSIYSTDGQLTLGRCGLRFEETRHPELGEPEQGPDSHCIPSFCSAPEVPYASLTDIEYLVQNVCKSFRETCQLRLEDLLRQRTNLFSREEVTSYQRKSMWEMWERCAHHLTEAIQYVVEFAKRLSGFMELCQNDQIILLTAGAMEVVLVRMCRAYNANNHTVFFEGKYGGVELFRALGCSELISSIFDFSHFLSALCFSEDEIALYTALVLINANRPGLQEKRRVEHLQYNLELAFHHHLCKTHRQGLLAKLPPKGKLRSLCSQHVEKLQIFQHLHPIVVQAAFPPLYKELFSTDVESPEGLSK
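A Gal4/UAS one-hybrid system in insect cells: metallothionein-promoter Gal4–ROR gamma fusion plus Photinus luciferase reporter. Copper sulfate 700 uM final, 20 hr ambient incubation, luminescent detection after 10 min with reagent.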
PINK1 expr mod – PINK1 expression modulation | Potency, µM (highest dose often 76.6 µM), inactives show top-dose activation (PINK1 increase), usual class: activators | hit rate 0.2% among 410,000 | PINK1 immunofluorescence, high-content cytometry, 24 h | AID 624263; active = well fitted activation curve with a large enough effect; inconclusive = small, poorly fitted or top-dose-only effect; cell line not stated here; note: % of control where 0% means no effect; nearly all actives have a fitted effect of over 65% in size
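Fluorescence from anti-PINK1 antibody, together with nuclear and cell stains, was scanned on a laser-scanning cytometer. Before staining, stable-line cells were incubated 24 hours with compounds at 5 concentrations; primary antibody 12 h at 10 degrees C.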
ClpP mod – qHTS Assay for Activators of ClpP. hit rate 1.9% among 340,000. AID 651965, 2013. ATP-dependent Clp protease proteolytic subunit (Bacillus subtilis (strain 168)), P80244. purified B. subtilis ClpP, FRET peptide cleavage, 20 min. Potency, µM (titrated, usually from 57.5 µM), for inactives: top-dose activity change, negative = active; active = well fitted falling curve with a large enough effect; inconclusive = small, poorly fitted or top-dose-only effect; inactive = no such curve, though single readings can be large or run the other way; note: the source files actives as falling curves though it sought activators and does not explain the sign; nearly all actives have a fitted effect of over 65% in size
Target sequence (P80244 whole entry, looked up): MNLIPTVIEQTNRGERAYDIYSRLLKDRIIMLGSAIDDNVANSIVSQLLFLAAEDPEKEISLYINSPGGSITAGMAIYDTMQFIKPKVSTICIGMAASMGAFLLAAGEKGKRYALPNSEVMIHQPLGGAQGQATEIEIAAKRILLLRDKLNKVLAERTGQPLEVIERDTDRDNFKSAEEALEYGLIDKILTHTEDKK
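Buffer: 100 mM Tris/HCl pH8, 100 mM KCl, 0.05% low protease BSA, 2.5% glycerol, 0.01% Tween-20. ClpP 10 microg/mL final; 20 min RT; delta FRET normalized to ADEP and DMSO controls.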
Sfp inh – blocks B. subtilis Sfp PPTase activity. hit rate 3.5% among 310,000. Potency, µM, for the others: largest response in the series, negative = inhibition, hits mostly inhibitors. AID 1490. Biochemical Sfp PPTase activity, qHTS;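 note: the enzyme is Sfp with the accession as filed and its product quenches rhodamine fluorescence; 0% = enzyme reaction without inhibitor and -100% = no enzyme wells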
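After 15 min at room temperature with compound, 15 nM Sfp received 5 uM rhodamine-CoA plus 12.5 uM BHQ-2-ybbR (50 mM Hepes pH 7.6, 10 mM MgCl2). Rate came from the fluorescence difference over 30 min, ex 525/em 598 nm.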
* marks the source's active call; other numbers are inactive results; ? = inconclusive; . = no result given; ! = repeats disagree; [ ] = another dose, or the depositor's remark. Compounds with a hit are over-represented: about 8.1% of the library has one in this group of screens. Unless noted, calls come from the whole dose curve; as a rule, active = well fitted curve in the direction sought with a large enough effect; inconclusive = small, poorly fitted or top-dose-only effect, or another doubt; inactive = no such curve, though single readings can be large; an effect the other way counts as inactive or inconclusive. Potency is the fitted concentration of half-maximal effect.

SMILES | Epigenetic derep | Gal4-VP16 FLuc | RORg inh | PINK1 expr mod | ClpP mod | Sfp inh
Cn1c(=O)c2c(ncn2CC(=O)N2CCOCC2)n(C)c1=O | 0% | -6% | 2% | -2% | 32µM* | 23%
CCn1cc(C(=O)N2CCN(c3ccccc3F)CC2)c(=O)c2cc(S(=O)(=O)N(C)C3CCCCC3)ccc21 | -3% | . | . | 3% | -2% | .
CCc1cc2c(=O)c(Oc3ccccc3)c(C)oc2cc1O | -1% | -3% | 17% | 2% | 7.9µM* | 8%
COC(=O)c1ccc(/C=C2/SC(=S)N(CCCC(=O)Nc3ccc(O)cc3)C2=O)cc1 | . | 13% | -3% | 1% | -2% | 11%
CCCCOC(=O)Nc1nnc(/C=C/c2ccc(OC)cc2)s1 | 1% | -18% | -23% | 7% | 32µM* | 7%
COc1ccc(NC(=S)NCCc2ccccc2)c(OC)c1 | 5% | 18µM* | 11µM* | 6%[38.3 µM] | 0% | 4%
Cc1ccc(CNC(=O)CSc2nc3c(sc4ccccc43)c(=O)n2CCCC(=O)NCCO)cc1 | -1% | . | . | -1% | -10% | .
CCOc1ccc(CCN2CN(C3CCCCC3)CNC2=S)cc1OCC | 0% | 8.9µM* | 2.8µM* | -1% | 1% | 22%
Cc1ccc(-n2c(SCC(=O)Nc3ccc4c(c3)OCO4)nc3c([nH]c4ccccc43)c2=O)cc1 | 1% | . | . | -1% | ? | .
Cc1nn(CCC(=O)NNC(=S)Nc2ccc([N+](=O)[O-])cc2)c(C)c1[N+](=O)[O-] | -3% | -1% | -17% | 0% | -1% | -15%
C=C1C(=O)O[C@@H]2[C@@H]1CC/C(C)=C\CC[C@@]1(C)O[C@H]21 | 1%[16.9 µM] | 3.5µM* | 3.2µM* | . | . | 21%
C/C=C(\C)C(=O)NCCN1C2=NC[C@H](C)N2C[C@@H]1Cc1ccc(OC)cc1 | -3% | -20% | 6% | 1% | -2% | 9%
Cc1ccc(-c2nnc(NC(=O)Cc3ccc(F)cc3)o2)c(C)c1 | . | 1.3µM* | 1.4µM* | 3% | -4% | 19%
CCCNC(=O)CSc1nc(-c2cccs2)cc(C(F)(F)F)n1 | 8% | 1% | -19% | -3% | -28% | 6%
COC(=O)c1cc(=O)nc2sccn12 | -4% | 12% | 0% | 1% | 28µM* | -1%
CCNc1ncc2nc(-c3ccc(F)cc3)c(=O)n(-c3ccc(OC)cc3)c2n1 | . | -11% | -22% | ? | . | 11%
CCO[C@H]1[C@H](NC(=O)c2cccnc2)c2ccccc2C12CCN(C(=O)c1ccoc1)CC2 | . | . | . | 0% | . | .
Cc1ccnc2ccc3ccccc3c12 | . | . | . | . | 5% | .
COC(=O)CN(Cc1ccco1)S(=O)(=O)c1ccccc1 | -2% | 1%[0.365 µM] | 16% | . | -4% | 56µM*
COc1ccc(C2C(C(=O)c3ccccc3)=C(C)Nc3nc4ccccc4n32)cc1OC (stereo unspecified) | 4% | 7% | -31% | 0% | -1% | 10%
Cn1c(/C=N/NC(=O)c2ccccc2)nc2ccccc21 | 0% | 0% | 13µM* | -2%[38.3 µM] | -21% | -29%
O=C(Cc1ccccc1)Nc1ccccc1N1CCCC1 | -2% | 6% | 8% | 0% | -1% | 0%
CC(C)c1ccc(S(=O)(=O)Nc2cc3c(cc2NCc2ccccc2)n(C)c(=O)n3C)cc1 | 0% | . | . | 2% | 4% | .
O=C(c1ccc(F)c(S(=O)(=O)N2CCOCC2)c1)N1CCN(c2ccc(F)cc2)CC1 | . | . | . | 1% | 0% | .
CCC(C)(C)n1nnnc1C(c1ccc2ncccc2c1)N1CCN(c2ccc(O)cc2)CC1 (stereo unspecified) | 0% | -3% | -14% | 1% | . | 20µM*
SMILES | Epigenetic derep | Gal4-VP16 FLuc | RORg inh | PINK1 expr mod | ClpP mod | Sfp inh
COc1nccnc1NS(=O)(=O)c1ccc(NC(=S)NC(=O)c2cccc(F)c2)cc1 | 2% | 3% | -13% | 1% | -5% | 3%
CCOc1ccc(C(C)=O)cc1N1C(=O)C2C3C=CC(O3)C2C1=O (stereo unspecified) | 0% | 6.3µM* | 6.3µM* | 11%[38.3 µM] | 1% | 7.9µM*
CC(C)c1ccc(N(CC(=O)O)S(=O)(=O)c2ccc3[nH]c(=O)c(=O)[nH]c3c2)cc1 | 0% | . | . | 0% | -13% | .
CCCCNC(=O)c1c(O)c2cccc3c2n(c1=O)CCC3 | 0% | . | 0%[0.365 µM] | -2% | 11µM* | -2%
Cc1nnc(C)n1/N=C/c1c(O)ccc2ccccc12 | . | 5% | -15% | 0% | 4% | -27%
CCCCC(=O)Nc1ccc(C(=O)NNC(=S)NC(=O)c2ccccc2[N+](=O)[O-])cc1 | 2% | -3% | 12% | 0% | . | 35µM*
COc1ccc2[nH]cc(C(=O)CN3CC(C)CC(C)C3)c2c1 (stereo unspecified) | . | 3% | -11% | -1% | 1% | 6%
CC1(C)CC(=O)C/C(=N\NC(=O)C2CC2c2ccccc2)C1 (stereo unspecified) | -4% | -16% | -1% | 3% | 0% | 3%
CCCCCCCCCCCC[n+]1ccc2ccccc2c1 | . | 5µM* | ? | . | . | -27%
Cc1ccc(NC(=O)C(C)OC(=O)c2ccc(Cl)nc2)cc1S(=O)(=O)N1CCOCC1 (stereo unspecified) | . | . | . | -3% | 28µM* | .
Brc1ccc(C=Nc2ccc(Nc3ccccc3)cc2)s1 | 0% | -7% | ? | 0% | -1% | 56µM*
COc1ccc(OC)c(/C=N/NC(=O)c2ccncc2)c1 | . | -12% | -2% | 0% | -1% | 0%
COc1ccc(NC(=S)NCc2cccn2C)cc1 | 0% | -2% | -27% | 0% | . | ?
O=C(Cc1ccc(Cl)cc1)NN1C(=O)c2ccccc2C1=O | 4% | 3% | -6% | 0% | 0% | 9%
S=c1nc(-c2csc3c2CCCC3)[nH][nH]1 | 9% | 11µM* | 4µM* | 3% | 3% | 35µM*
COc1ccccc1CNC(=O)CN1C(=O)COc2ccc(S(=O)(=O)Nc3ccccc3)cc21 | 1% | . | . | 1% | -3% | .
Cc1cccc(CC(=O)NC2CC(=O)N(c3ccccc3)C2)c1 (stereo unspecified) | 3% | . | . | 2% | 0% | .
O=C(CCC(=O)c1cccs1)NCc1ccc(Cl)cc1 | -1% | 2% | 1% | -1% | 1% | 0%
CCCCCCCCCCCCCCC[C@@H](O)[C@@H](N)CO | 1% | -4% | -15% | 1% | 0% | 45µM*!
Cn1nnc(NC(=S)NC(=O)c2cccc3ccccc23)n1 | . | 3.5µM* | 1.1µM* | -1% | . | 35µM*
COc1ccc(C(=O)Oc2ccc(/C=N/NC(=O)c3ccccc3OC)cc2[N+](=O)[O-])cc1 | -1% | -1% | ? | 14% | 28µM* | 8%
CCOC(=O)C(Sc1cc(-c2ccccc2)nc2ncnn12)C(C)=O (stereo unspecified) | ? | 2.8µM* | 0.63µM* | 0% | -3% | -19%
